The values below come from PubChem BioAssay AID434973 (Sanford-Burnham Center for Chemical Genomics, 2010).

SMILES strings stand for the structures. Out of some 330,000 compounds screened, about 4,900 (1.5%) were called active. This excerpt belongs to a sample that is enriched for actives. A number with no mark means an inactive call.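 The calls were made as follows: active = inhibition above about 50% at the single test dose (limit read from the data); inactive = the rest.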

The experiment has as its target Sentrin-specific protease 7 (Homo sapiens) (UniProt Q9BQF6). The experiment is described as follows: blockers of human SENP7 peptidase activity – biochemical, luminescence, uHTS, primary screen (AID 434973).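 Also: plate controls were DMSO with enzyme for no effect and no enzyme buffer wells for full effect.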 The following applies: recombinant SENP7, Z-RLRGG-aminoluciferin luminescence, 40 min; at 5 µM; stronger effect = higher value.
`COc1ccc(C2CC(=O)C=C(NCC3CCCO3)C2)cc1` (stereo unspecified): the inhibition (as a rule, the drop in the measured response relative to a control, in per cent) was 5.59%.
For the compound `Nc1nonc1-n1nnc(C(=O)N/N=C/c2ccc(Cl)cc2)c1-c1ccc2c(c1)OCO2`, the inhibition is -3.14%.
On to `COc1cccc(C(=O)Nc2nnc(S(=O)(=O)N3CCOCC3)s2)c1`, for which the inhibition is -5.71%.
`CC(C)Oc1ccc(C(=O)NCC(=O)Nc2ccc3c(c2)CCC3)cc1`: the inhibition is 3.44%.
With `CCN(CC)c1ccc(/C=N/NC(=O)CNC(=O)c2cccs2)cc1`, the inhibition was 2.87%.
Consider `Cc1nc2nc(COc3ccccc3)[nH]n2c(=O)c1Cc1ccccc1`, for which the inhibition was -6.63%.
With `Cc1ccnc(Nc2nc3ccccc3s2)n1`, the inhibition was 88.5% (active).
For `O=C(COc1nc2ccccc2nc1N1CCOCC1)NCC(F)(F)F`, the inhibition was -5.55%.
Turning to `NC(=O)CSc1nnc(NC(=O)c2ccc3ccccc3c2)s1`, the inhibition is -4.32%.
To `O=C(CC(NCCN1CCOCC1)C(=O)O)Nc1cccc(Cl)c1` (stereo unspecified) belongs 2.14%; to `O=C(COC(=O)c1ccc(Br)o1)NC12CC3CC(CC(C3)C1)C2`, 7.39%.
To `CCCc1nc2ccccc2c(=O)n1/N=C/c1ccc(O)c(O)c1` belongs -1.91%; to `CC(=O)NNC1=Nc2ccccc2N(C)C(C)C1` (stereo unspecified), 1.41%; to `O=C(OCc1ccccc1F)c1ccc2c(c1)OCCO2`, 84.2% (active).
With `O=C(CN1C(=O)NC2(CCCCCC2)C1=O)NCc1cccs1` the figure was 3.72%; with `CO[C@@H]1[C@@H](OC(N)=O)[C@@H](O)C(Oc2ccc3c(O)c(NC(=O)c4ccc(O)c(CC=C(C)C)c4)c(=O)oc3c2C)OC1(C)C` (stereo partly specified), -1.54%.
As to `NC(=O)c1ccccc1N=Cc1ccc2ccccc2c1`, the inhibition is 66.6% (active).
With `CC(=O)c1sc(N/N=C\c2ccc(C)cc2)nc1C` the figure was 17.2%; with `COc1ccccc1C(=O)Nc1ccc(C)c(S(=O)(=O)N2CCCCC2)c1`, -5%.
With `O=C(COC(=O)c1ccccn1)NNC(=O)c1ccc([N+](=O)[O-])cc1` the figure was 4.18%.
For `O=c1c(-c2ccccc2)coc2cc(O)ccc12`, the inhibition was 66.2% (active).
As for `Brc1ccc2nc(N3CCCC3)sc2c1`, the inhibition is 93.4% (active).
With `CC(C)c1ccc(C2C(C#N)=C(N)Oc3c2oc(CO)cc3=O)cc1` (stereo unspecified) the figure was 3.37%; with `CN(C(=O)c1cc2c(=O)n3ccccc3nc2s1)C1CCCCC1`, -3.91%.
To `COc1cccc(/C=N\Nc2nncc(-c3ccccc3)n2)c1` belongs 24.7%; to `O=C(Nc1ccn(Cc2ccccc2)n1)c1n[nH]c([N+](=O)[O-])c1Cl`, 93.9% (active).
As to `COc1ccc(NC(=O)c2ccco2)cc1NC(=O)c1ccc(C#N)cc1F`, the inhibition is 1.99%.
As for `CCN1CCN(c2nc(Nc3cccc(F)c3)nc(N)c2[N+](=O)[O-])CC1`, the inhibition was -8.75%.
`Cc1ccc(CSc2nsc(C)c2C#N)cc1`: the inhibition was -2.96%.
Regarding `O=C1C(=O)N(CCCN2CCOCC2)C(c2ccc([N+](=O)[O-])cc2)/C1=C(\O)c1ccc2c(c1)OCCO2` (stereo unspecified), the inhibition is 56.5% (active).
As to `COc1ccc(C2C(C(C)=O)=C(O)C(=O)N2CCc2c[nH]c3ccccc23)cc1` (stereo unspecified), the inhibition was 0.562%.
In the case of `C/C(=N\NC(=S)Nc1ccc(C)cc1)c1cc2ccccc2o1`, the inhibition is -0.14%.
As for `CCN1C(=O)c2cccc3c(N)ccc1c23`, the inhibition was 95.9% (active).
On to `CCCCCc1ccc(-c2ccc(OCC)cc2)nc1`, for which the inhibition is 11.8%.
Turning to `O=C(CCNC(=O)C1CCN(S(=O)(=O)c2ccccc2)CC1)NC1CC1`, the inhibition is -2.25%.
With `COc1ccc(C(=O)NC2CCN(C(=O)Nc3ccc(F)cc3)CC2)cc1`, the inhibition is -1.37%.
With `CC(C)n1c(COc2ccccc2)nc2ccccc21`, the inhibition was 15%.
Consider `N/C(=N\OC(=O)N1c2ccccc2Sc2ccccc21)c1ccc(Br)cc1`, for which the inhibition was -8.09%.
As to `CCOc1cc(/C=N/NC(=O)c2cc(-c3ccccc3)nc3ccccc23)ccc1O`, the inhibition is -1.26%.
As to `CCN(CC(=O)Nc1ccccc1C(F)(F)F)C(=O)C1CCN(C(=O)Nc2ccccc2)CC1`, the inhibition was 3.1%.
For the compound `CCCn1c(CCNc2nc(-c3ccc(OC)cc3)cs2)nc2ccccc21`, the inhibition is 0.961%.
For the compound `O=C(COC(=O)c1ccncc1)Nc1ccc2c(c1)OCO2`, the inhibition is -10.3%.
To `CC(=O)Oc1ccc(-c2nc3c(C)cccc3c(=O)o2)cc1` belongs -7.63%; to `CC[C@]1(C(=O)OC)[C@H]2C(=O)N(C)C(=O)[C@H]2[C@H]2CN(C)C(=NCc3ccccc3)N21`, 0.164%; to `CC(C)c1c(C(=O)N/N=C/c2ccc(-c3ccccc3)cc2)nnn1-c1nonc1N`, 0.606%.
Consider `CN1CCN(CCNC(=O)Nc2ccccc2[N+](=O)[O-])CC1`, for which the inhibition was -10.6%.
On to `CCCCc1cc(=O)oc2cc(C)cc(OCc3nn[nH]n3)c12`, for which the inhibition is 1.78%.
With `Cc1ccc(CN2CCN(Cc3ccccc3-c3ccco3)CC2CCO)o1` (stereo unspecified), the inhibition is 4.02%.
Consider `O=C(O)Cc1ccc(NC(=O)Nc2cccc3ccccc23)cc1`, for which the inhibition is 18.4%.
As for `COCOc1cc(O)c(C(=O)/C=C/c2ccc(OCOC)c(OCOC)c2)c(OCOC)c1`, the inhibition was 6.61%.
In the case of `Clc1ccc2nc(CSc3ccccc3)cn2c1`, the inhibition is 66.1% (active).
Turning to `O=C1/C(=C/c2coc3ccc(O)cc3c2=O)SC(=S)N1c1ccccc1`, the inhibition is -27.4%.
In the case of `COc1cc(OC)cc(/C(N)=N/O)c1`, the inhibition is 0.905%.
As to `CCOC(=O)N1CCN(C(=O)COc2ccc3oc4c(c3c2)CCCC4)CC1`, the inhibition is -3.39%.
As for `O=C(Nc1ccc(O)cc1)c1ccc(NC(=O)c2ccco2)cc1`, the inhibition is -10.1%.
On to `COc1ccc(C(=O)n2nc(C)c(Br)c2C)cc1OC`, for which the inhibition is 0.64%.
In the case of `CC(C)CN(Cc1c(O)ccc2c(=O)c(-c3ccccc3)coc12)CC(C)C`, the inhibition is 11.8%.
Regarding `O=C(Nc1ncccc1O)c1ccc(C(=O)c2ccccc2)cc1`, the inhibition was -3.01%.
As to `Cc1ccc(C(=O)O/N=C(\N)c2ccccn2)cc1Cl`, the inhibition is 95.8% (active).
With `O=[N+]([O-])c1c(NCCO)cc(Sc2nc3ccccc3s2)c2nonc12`, the inhibition is 79.2% (active).
In the case of `O=C(Nc1cccc([N+](=O)[O-])c1)c1ccc2c(c1)OCO2`, the inhibition is 66.9% (active).
For the compound `COc1ccc(C(=O)COC(=O)Cn2cnc3c2c(=O)n(C)c(=O)n3C)c(OC)c1`, the inhibition is -3.24%.
As for `COc1ccccc1C(=O)Nc1ccc(NC(=O)c2ccco2)c(C)c1`, the inhibition was 50.6% (active).
For `O=C(Nc1ccccc1F)c1ccc2c(c1)OCO2`, the inhibition is 67.5% (active).
Consider `O=C(CN1CCOCC1)N1CCCc2c1c(=O)oc1ccc(OCc3ccccc3)cc21`, for which the inhibition was 4.73%.
Consider `Cc1cnc(C(=O)OCC(=O)N2CCc3ccccc32)cn1`, for which the inhibition was -1.46%.
`O=C(CSc1ncn[nH]1)Nc1ccnc2ccccc12`: the inhibition is 11.7%.
On to `Cc1nc(-c2ccccc2)sc1C1(C)CC(c2cccnc2)=NO1` (stereo unspecified), for which the inhibition is -12.6%.
In the case of `CN(C)c1ccc(/C=C/C(=O)c2ccc(O)cc2)cc1[N+](=O)[O-]`, the inhibition was -14.8%.
Consider `CCOc1cc(/C=C/c2nc3ccccc3c(=O)[nH]2)cc(Br)c1OC`, for which the inhibition was -1.26%.
Turning to `O=C(Nc1ccc(Cl)cn1)c1cnn2cccnc12`, the inhibition was 27.2%.
As for `O=C(Nc1nc(-c2cccnc2)cs1)c1ccccc1F`, the inhibition was 28.5%.
To `O=C(CCN1CCCCC1)N=Nc1c(O)[nH]c2ccccc12` belongs -5.94%; to `c1ccc2sc(NN=C3CCCC3)nc2c1`, 82.2% (active).
To `CN(C)S(=O)(=O)c1cc(C(=O)Nc2ccn(C)n2)c(Cl)cc1Cl` belongs -0.713%; to `O=C(CSc1nncn1-c1cccnc1)N1CCOCC1`, 5.85%; to `CCCCn1c(N)c(N(CCC(C)C)C(=O)CC2OC(=O)c3ccccc32)c(=O)[nH]c1=O` (stereo unspecified), 0.323%.
To `O=C(Nc1ccccc1)c1nnsc1S(=O)(=O)c1ccc(Cl)cc1` belongs 7.61%.
With `O=C(O)c1ccc(S(=O)(=O)N2CCOCC2)o1`, the inhibition is -7.75%.
`CSc1nc(C)nc(C2CC2)c1C#N`: the inhibition is -2.65%.
Turning to `COc1ccccc1C1CCN(C(=S)Nc2ccc(Br)cc2)CC1`, the inhibition is 5.73%.
Turning to `COc1ccc(OC)c(CNC(=O)c2cc(=O)[nH]c3ccc(S(=O)(=O)N4CCCC4)cc23)c1`, the inhibition was 0.442%.
Consider `COc1cc(C2/C(=C(\O)c3ccc4c(c3)CC(C)O4)C(=O)C(=O)N2c2nnc(C)s2)cc(OC)c1OC` (stereo unspecified), for which the inhibition was 0.235%.
Consider `COc1cc(SC)ccc1C(=O)NNC(=O)C1COc2ccccc2O1` (stereo unspecified), for which the inhibition is 5.69%.
Consider `O=C(COC(=O)CNS(=O)(=O)c1ccc(F)c(F)c1F)NC1CCCC1`, for which the inhibition is 4.55%.
`O=C(Nc1ccc(NC(=O)c2cccs2)cc1)c1ccc2ccccc2c1`: the inhibition is -6.64%.
As for `O=C1C(=O)N(CCN2CCOCC2)C(c2cccc(Cl)c2)/C1=C(/O)c1ccc2c(c1)OCO2` (stereo unspecified), the inhibition is 0%.
For the compound `COc1cc2ccccc2cc1C(=O)Nc1nc(C)c(C(C)=O)s1`, the inhibition is -4.32%.
For `O=C1CN(C(=O)c2ccccc2F)C(c2ccc(F)cc2)c2cc(F)ccc2N1` (stereo unspecified), the inhibition was -0.54%.
Take `CSCCNCc1cn(-c2ccc(F)cc2F)nc1-c1ccccc1C`: the inhibition is 8.28%.
Take `Nc1ccc(N=Nc2ccccc2Cl)c(N)n1`: the inhibition was 82.3% (active).
Consider `Nc1ccc(-c2nnc(-c3ccc(-c4ccccc4)cc3)o2)cc1`, for which the inhibition was 70.3% (active).
For `CCOC(=O)c1ccc(Nc2cc3ccccc3c(=O)[nH]2)cc1`, the inhibition is 84.1% (active).
On to `Cc1ccc(NC(=O)c2ccccn2)cc1S(=O)(=O)N1CCOCC1`, for which the inhibition was -1.52%.
As to `Cc1ccc(-c2cc(N)on2)cc1`, the inhibition was -4.29%.
As to `NC(=O)C1CCN(C(=O)c2ccc(F)c(S(=O)(=O)N3CCOCC3)c2)CC1`, the inhibition is 10.4%.
